Composite z-score and z-score data for five molecules are collected here from PubChem BioAssay.

The subject of test [1] is Plasmodium falciparum Sir2 (PF13_0152, Sir2A). In words: pfSir2 binders on small-molecule microarrays, primary screen, biochemical, small-molecule microarray, 635 nm fluorescence (AID 1098).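 Further: score merges spot fluorescence intensity with its signal-to-noise ratio.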 The conditions noted are these: small-molecule microarray binding, fluorescence 635 nm; higher = more signal.
A short description of test [2]: small-molecule microarray binders of probe aDKK1, primary screen, biochemical, biotinylated probe, 635/667 nm fluorescence (AID 1099).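 Further: score merges 667nm spot fluorescence with signal to noise across triplicate slides.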 The conditions noted are these: higher = more signal.
A short description of test [3]: small-molecule microarray binders of probe aCHRDL2, primary screen, biochemical, biotinylated probe, 635/667 nm fluorescence (AID 1100). The conditions noted are these: higher = more signal.
The nature of test [4]: splicing luciferase reporter signal modulators, primary screen, spliceosome inhibition project, cell-based, HEK293, splice +/- reporter (AID 1101).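 Further: HEK293 cells carrying a splicing-competent luciferase reporter gene; test concentration not given here.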 The conditions noted are these: luminescence, 24 h, higher = more signal, called active from +8 up or from −8 down.
Test [5] deals with Fibroblast growth factor 10 (Homo sapiens) (UniProt O15520). Description: FGF10 binders on small-molecule microarrays, primary screen, biochemical, small-molecule microarray, 635 nm fluorescence (AID 1102). The conditions noted are these: FGF10 binding, fluorescence 635 nm, higher = more signal.
Test [6] relates to glycogen synthase kinase-3 (GSK3A per assay name; protocol says GSK3B). Description: GSK3 binders on small-molecule microarrays, primary screen, biochemical, small-molecule microarray, 635 nm fluorescence, GSK3A (AID 1103). Further: the record names both GSK3A and GSK3B. The conditions noted are these: small-molecule microarray binding, fluorescence 635 nm; higher = more signal.
Test [7] has as its target Epidermal growth factor receptor (Homo sapiens) (UniProt P00533). Description: EGFR binders on small-molecule microarrays, primary screen, biochemical, small-molecule microarray, 635 nm fluorescence (AID 1104).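 Further: score merges 667 nm emission intensity with spot signal to noise over triplicate slides.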 The conditions noted are these: EGFR binding, higher = more signal.
Test [8] deals with Follistatin-related protein 3 (Homo sapiens) (UniProt O95633). Description: FSTL3 binders on small-molecule microarrays, primary screen, biochemical, small-molecule microarray, 635 nm fluorescence (AID 1105).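 Further: score merges emission near 667 nm and signal to noise per printed spot across three slides.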 The conditions noted are these: FSTL3 binding, higher = more signal.
For test [9], the target named is Dickkopf-related protein 1 (Homo sapiens) (UniProt O94907). In words: DKK1 binders on small-molecule microarrays, primary screen, biochemical, small-molecule microarray, 635 nm fluorescence scan (AID 1106).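 Further: score merges emission near 667 nm with signal to noise over three replicate slides.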 The conditions noted are these: DKK1 binding, higher = more signal.
Test [10] relates to Inhibin beta A chain (activin A). Description: INHBA (activin A) binders on microarrays, primary screen, biochemical, small-molecule microarray, 635 nm fluorescence scan (AID 1107).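 Further: mouse activin A protein probed at 4.33 µg/mL on printed slides; score merges bound-protein fluorescence near 667 nm with spot signal-to-noise.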 The conditions noted are these: small-molecule microarray binding, higher = more signal.
Test [11] deals with Human papillomavirus type 1a protein E7 (residues 44-93). Description: HPV1a E7 fragment binders on microarrays, primary screen, biochemical, small-molecule microarray, residues 44-93, 635 nm fluorescence (AID 1108).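 Further: E7 fragment applied at 1 µg/mL in TBST for 1 h at 4 C; score combines spot fluorescence with its signal to noise ratio.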 The note with it: small-molecule microarray binding, fluorescence 635 nm; higher = more signal.
Test [12] in a line: modulators of HCV replicon luciferase signal, primary screen, HCV replication inhibitor project, Huh7 cells, luciferase reporter (AID 1109).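 Further: huh7 hepatoma cells harbouring a luciferase neomycin HCV replicon reporter; luciferase luminescence as measure of HCV replicon replication; test concentration not given here.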 The note with it: 48 h, higher = more signal. (In antiviral work, replicon cells carry a viral genome segment that copies itself.)
The target in test [13] is Left-right determination factor 2 (Homo sapiens) (UniProt O00292). In words: LEFTY2 binders on small-molecule microarrays, primary screen, biochemical, small-molecule microarray, 635 nm fluorescence scan (AID 1110). The note with it: LEFTY2 binding, higher = more signal.
Test [14] deals with Calmodulin-1 (Homo sapiens) (UniProt P0DP23). In words: CALM1 binders on microarrays, EGTA buffer, profiling panel, biochemical, small-molecule microarray, Cy5-labelled CALM1 (AID 1111).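 Further: labelled calmodulin applied in Tris saline Tween buffer holding calcium plus EGTA and DTT.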 The note with it: Cy5-CALM1 binding fluorescence, higher = more signal.
Test [15] has the same target. In words: calcium-bound CALM1 binders on microarrays, profiling panel, artefact control for SMM control-protein annotation, biochemical, small-molecule microarray, Cy5-labelled CALM1, plus calcium (AID 1112).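 Further: score merges spot fluorescence with signal to noise from triplicate slides.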 The note with it: Cy5-CALM1 binding fluorescence, higher = more signal.
Test [16] is described as follows: small-molecule microarray binders of probe aWnt5a, primary screen, biochemical, biotinylated probe, 635/667 nm fluorescence (AID 1113).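 Further: score merges 667 nm fluorescence intensity with signal-to-noise per printed feature.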 The note with it: higher = more signal.
A short description of test [17]: small-molecule microarray binders of probe aShh, primary screen, biochemical, biotinylated probe, 635/667 nm fluorescence (AID 1114).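 Further: probe is biotin-labelled aShh protein from a stem cell growth factor screen; measures binding of labelled protein to compounds printed on the slide; score merges feature fluorescence at 667 nm with signal-to-noise.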 The conditions noted are these: higher = more signal.
Test [18] in a line: small-molecule microarray binders of probe aNog, primary screen, biochemical, biotinylated probe, 635/667 nm fluorescence (AID 1115).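 Further: probe is biotinylated aNog protein used at 0.15 µg/mL for 1 h at 4 C; z-score combines 667 nm fluorescence of each spot with its signal to noise.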 The note with it: higher = more signal.
Test [19] has as its target Torsin-1A-interacting protein 1 (Homo sapiens) (UniProt Q5JTV8). In words: LAP1 binders from COS7 cell lysate, primary screen, small-molecule microarray, 635/667 nm fluorescence (AID 1116). The note with it: COS7-hLAP1 lysate binding, 635 nm fluorescence, higher = more signal.
Test [20] concerns the target Alpha-bungarotoxin (Bungarus multicinctus) (UniProt P60615). Description: alpha-bungarotoxin binders on microarray, profiling panel, artefact control for SMM control protein annotation, biochemical, small-molecule microarray, Alexa647 label, 635/667 nm fluorescence (AID 1117). The note with it: alpha-BTX-A647 binding fluorescence, higher = more signal.

Calls of active or inactive are those of the source.

Dickkopf-related protein 1 (Homo sapiens), sequence (O94907 whole entry, looked up): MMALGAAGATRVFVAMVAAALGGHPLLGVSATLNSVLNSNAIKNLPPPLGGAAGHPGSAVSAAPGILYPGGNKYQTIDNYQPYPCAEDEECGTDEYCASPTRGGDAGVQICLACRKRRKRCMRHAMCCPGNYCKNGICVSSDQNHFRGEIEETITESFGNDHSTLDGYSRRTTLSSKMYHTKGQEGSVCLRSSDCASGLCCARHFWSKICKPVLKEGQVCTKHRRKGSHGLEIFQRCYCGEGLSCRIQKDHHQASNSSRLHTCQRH
Follistatin-related protein 3 (Homo sapiens), sequence (O95633 whole entry, looked up): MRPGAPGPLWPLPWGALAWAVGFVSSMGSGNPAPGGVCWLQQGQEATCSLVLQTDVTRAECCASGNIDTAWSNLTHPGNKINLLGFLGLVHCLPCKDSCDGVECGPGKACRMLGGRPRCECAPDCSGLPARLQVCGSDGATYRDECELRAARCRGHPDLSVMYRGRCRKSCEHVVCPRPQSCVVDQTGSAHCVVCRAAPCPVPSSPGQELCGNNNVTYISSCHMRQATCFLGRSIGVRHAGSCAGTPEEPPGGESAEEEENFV
Alpha-bungarotoxin (Bungarus multicinctus), sequence (P60615 whole entry, looked up): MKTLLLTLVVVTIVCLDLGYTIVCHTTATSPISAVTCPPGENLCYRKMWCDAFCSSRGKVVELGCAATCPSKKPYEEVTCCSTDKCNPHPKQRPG
Torsin-1A-interacting protein 1 (Homo sapiens), sequence (Q5JTV8 whole entry, looked up): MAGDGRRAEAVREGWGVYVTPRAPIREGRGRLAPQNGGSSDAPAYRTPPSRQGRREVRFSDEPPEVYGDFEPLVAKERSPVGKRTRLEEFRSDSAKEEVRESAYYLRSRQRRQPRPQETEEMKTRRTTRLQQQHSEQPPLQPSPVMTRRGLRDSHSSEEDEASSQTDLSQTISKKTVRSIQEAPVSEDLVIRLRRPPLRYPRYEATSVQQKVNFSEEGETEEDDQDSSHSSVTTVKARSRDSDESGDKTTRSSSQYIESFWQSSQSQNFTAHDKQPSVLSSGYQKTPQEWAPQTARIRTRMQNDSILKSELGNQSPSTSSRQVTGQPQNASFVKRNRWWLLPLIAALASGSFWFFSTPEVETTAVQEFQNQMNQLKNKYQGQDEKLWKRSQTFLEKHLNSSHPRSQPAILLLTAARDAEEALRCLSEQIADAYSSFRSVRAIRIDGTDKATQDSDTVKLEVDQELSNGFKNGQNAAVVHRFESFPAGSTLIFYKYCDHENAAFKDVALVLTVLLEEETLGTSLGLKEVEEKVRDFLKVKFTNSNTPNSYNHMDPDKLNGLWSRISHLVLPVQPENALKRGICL
Left-right determination factor 2 (Homo sapiens), sequence (O00292 whole entry, looked up): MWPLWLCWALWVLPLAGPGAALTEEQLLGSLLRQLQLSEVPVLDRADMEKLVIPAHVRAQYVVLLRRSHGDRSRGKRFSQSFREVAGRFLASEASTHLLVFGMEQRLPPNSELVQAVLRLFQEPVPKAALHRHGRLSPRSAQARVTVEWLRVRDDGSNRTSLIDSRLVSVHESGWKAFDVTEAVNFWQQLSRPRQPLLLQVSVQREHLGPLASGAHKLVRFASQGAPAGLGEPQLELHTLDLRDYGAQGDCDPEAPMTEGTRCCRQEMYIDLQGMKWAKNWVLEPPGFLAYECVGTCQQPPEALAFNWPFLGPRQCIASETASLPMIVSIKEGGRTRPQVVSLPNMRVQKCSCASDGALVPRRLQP
Epidermal growth factor receptor (Homo sapiens), sequence (P00533 whole entry, looked up): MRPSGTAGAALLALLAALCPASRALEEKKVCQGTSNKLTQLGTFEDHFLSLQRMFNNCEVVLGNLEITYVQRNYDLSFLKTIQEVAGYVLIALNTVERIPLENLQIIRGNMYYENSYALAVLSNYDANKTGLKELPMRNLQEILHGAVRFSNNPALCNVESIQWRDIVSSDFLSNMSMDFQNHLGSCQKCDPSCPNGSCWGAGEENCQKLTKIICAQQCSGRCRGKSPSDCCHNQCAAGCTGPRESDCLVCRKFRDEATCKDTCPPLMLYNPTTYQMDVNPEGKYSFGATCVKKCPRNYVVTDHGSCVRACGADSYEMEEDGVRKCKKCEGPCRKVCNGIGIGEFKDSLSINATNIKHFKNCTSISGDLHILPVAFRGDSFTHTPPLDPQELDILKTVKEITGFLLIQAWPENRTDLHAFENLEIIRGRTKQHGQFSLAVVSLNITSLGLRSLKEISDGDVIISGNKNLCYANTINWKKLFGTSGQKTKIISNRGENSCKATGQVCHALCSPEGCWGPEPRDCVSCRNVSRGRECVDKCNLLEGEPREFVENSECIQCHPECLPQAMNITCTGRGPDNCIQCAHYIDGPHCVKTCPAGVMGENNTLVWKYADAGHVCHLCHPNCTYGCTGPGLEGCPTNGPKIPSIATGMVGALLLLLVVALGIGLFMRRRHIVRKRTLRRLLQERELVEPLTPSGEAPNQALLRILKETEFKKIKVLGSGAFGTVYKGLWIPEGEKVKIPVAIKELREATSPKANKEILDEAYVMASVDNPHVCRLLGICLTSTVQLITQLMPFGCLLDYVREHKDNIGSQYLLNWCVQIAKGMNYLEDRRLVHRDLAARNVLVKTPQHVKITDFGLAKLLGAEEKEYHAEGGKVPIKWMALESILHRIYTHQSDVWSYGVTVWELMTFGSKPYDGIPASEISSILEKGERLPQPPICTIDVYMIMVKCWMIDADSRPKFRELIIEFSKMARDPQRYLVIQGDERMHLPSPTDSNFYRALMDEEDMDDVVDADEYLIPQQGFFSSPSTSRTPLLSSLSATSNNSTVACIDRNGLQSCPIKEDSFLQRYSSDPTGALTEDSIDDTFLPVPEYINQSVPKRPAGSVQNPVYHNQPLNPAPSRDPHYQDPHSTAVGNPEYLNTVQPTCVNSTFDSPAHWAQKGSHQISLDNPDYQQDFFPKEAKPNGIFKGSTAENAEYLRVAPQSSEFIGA
Fibroblast growth factor 10 (Homo sapiens), sequence (O15520 whole entry, looked up): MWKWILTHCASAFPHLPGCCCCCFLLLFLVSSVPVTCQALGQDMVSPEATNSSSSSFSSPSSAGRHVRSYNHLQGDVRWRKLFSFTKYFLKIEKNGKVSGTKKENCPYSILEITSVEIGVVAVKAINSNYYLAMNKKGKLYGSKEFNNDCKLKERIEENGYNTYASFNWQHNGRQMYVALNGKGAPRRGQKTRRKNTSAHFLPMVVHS

On to `Cc1ccc(S(=O)(=O)N2[C@@H](c3ccccc3)C(C(=O)O)=CC[C@H]2c2ccc(F)cc2)cc1`, for which the composite z-score is -0.434 in test [1]; -0.224 in test [2]; 0.633 in test [3]; 0.876 in test [5]; 1.08 in test [6]; -0.882 in [7]. Moreover, the composite z-score in test [8] was 0.489; in test [9], -0.757; in test [10], -1.32; in test [11], 1.46; in test [13], -1.25; in [14], -0.599. Further, the composite z-score in test [15] is -0.388; in test [16] it was 0.108; in test [17], -0.291; in [18] it was 0.325; in test [19], 1.94; in [20], 1.18. For the same molecule, the values for the z-score in [4] and in test [12] were -0.207 (inactive) and -0.547, respectively.
Turning to `CC(C)C[C@@H]1NC(=O)[C@@H]2C[C@H](C(=O)NCCCCCCNC(=O)CS)[C@H](c3ccc(O)cc3)N2C1=O`, the composite z-score in test [1] is 1.57; in test [2], -0.0965; in test [3], 0.254; in test [5] it was 1.45; in test [6], 1.26; in test [7], 0.672. The composite z-score was 1.47 in test [8]; 1.27 in test [9]; -0.0334 in test [10]; 1.48 in test [11]; 0.734 in test [13]; 1.06 in test [14]. Besides, the composite z-score in [15] is 0.152; in test [16], -0.0495; in [17], -0.0211; in test [18], 0.693; in test [19], 0.469; in test [20] it was 1.76. The z-score in test [4] is -1.1 (inactive); in test [12], 0.388.
Regarding `[N-]=[N+]=NCc1ccccc1[C@H]1OC(c2ccc(OCCCO)cc2)=N[C@@]1(CCS(=O)(=O)c1ccccc1)C(=O)O`, the composite z-score was 0.94 in test [1]; 0.224 in test [2]; 0.906 in [3]; 0.283 in [5]; 0.0448 in test [6]; -0.371 in [7]. Further, the composite z-score in test [8] is -0.0142; in [9], -0.697; in test [10] it was 0.839; in [11] it was 0.746; in test [13], -0.266; in test [14], 0.461. Also, the composite z-score in test [15] was -0.331; in test [16], -0.15; in test [17], -0.156; in test [18], -0.246; in [19], 0.703; in test [20], -0.553. The z-score is 0.436 (inactive) in [4] and -1.98 in test [12].
`COCCOC(=O)N1C(=O)[C@@]2(c3cc(C#CCC(C(=O)OC)C(=O)OC)ccc31)[C@H](C(=O)N1CCc3cc(OC)c(OC)cc3C1)[C@H]1C(=O)O[C@H](c3ccccc3)[C@H](c3ccccc3)N1[C@@H]2c1ccccc1OCCO`: the composite z-score in [1] is 0.496; in test [2], -0.381; in test [3], -0.162; in test [5] it was 1.18; in test [6], 1.31; in [7], 1.01. The composite z-score amounted to 1.38 in test [8]; 1.19 in test [9]; 1.02 in [10]; 1.36 in test [11]; 1.07 in test [13]; 0.965 in [14]. Also, the composite z-score is -0.226 in test [15]; -0.0125 in test [16]; 1.57 in test [17]; -0.512 in test [18]; 1.03 in [19]; 0.774 in test [20]. Further, the results for the z-score in [4] and in [12] were -0.606 (inactive) and -1.61, respectively.
Turning to `CCOC(=O)C[C@H]1[C@H](OC(=O)c2cc3ccccc3oc2=O)[C@@H](NC(=O)c2ccc(-c3ccccc3)cc2)c2cc(OCCCO)ccc2N1C(=O)Cc1ccc(OC)cc1`, the composite z-score in test [1] is 0.782; in test [2] it was 0.0384; in [3] it was -0.037; in [5], 1.04; in test [6] it was 0.889; in test [7], 0.419. In addition, the composite z-score in test [8] was 0.686; in test [9] it was 0.682; in test [10], 0.321; in test [11] it was 0.697; in test [13], 0.497; in test [14], -0.0241. Moreover, the composite z-score in test [15] was -0.273; in test [16], -0.0735; in [17], -0.0035; in [18], 0.179; in test [19], 0.674; in test [20], 0.731. Further, the z-score in test [4] was 0.595 (inactive); in [12] it was -0.971.
